Assay results as given in PubChem BioAssay (NCI).
This is part of a sample that, as a whole, favours compounds with a hit. Of some 79,000 tested, about 15% had one in any assay. A number with no mark means an inactive call. Activity calls are given as the source filed them. No stated cut-off is given here; in the data, active means growth inhibition above about 70%; inactive means the rest.

Columns and labels:
[1] = NCI Yeast Anticancer Drug Screen. Data for the rad50 strain (AID 155);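 further: 0% = growth of vehicle-only cultures of the same strain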; conditions: S. cerevisiae rad50 strain growth inhibition, active compounds read high
Procedure, shortened: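 Compounds were tested on a yeast strain with an engineered DNA damage repair alteration; the reported value is growth inhibition normalised to vehicle treatment.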

[2] = NCI Yeast Anticancer Drug Screen. Data for the mec2-1 strain (AID 157); conditions: S. cerevisiae mec2-1 strain, active compounds read high
Procedure, shortened: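 Using mec2-1 yeast: add compound, measure growth, express inhibition versus vehicle-treated cultures.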

[3] = NCI Yeast Anticancer Drug Screen. Data for the sgs1 mgt1 strain (AID 161);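 further: 0% = growth of cultures given vehicle only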; conditions: S. cerevisiae sgs1 mgt1 strain, active compounds read high
Procedure, shortened: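 Yeast cells carrying a defined DNA-repair defect were exposed to test compounds. Growth inhibition was measured relative to vehicle-treated controls.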

[4] = NCI Yeast Anticancer Drug Screen. Data for the cln2 rad14 strain (AID 165);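 further: 0% = growth equal to vehicle treated cultures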; conditions: S. cerevisiae cln2 rad14 strain, active compounds read high
Procedure, shortened: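 Yeast strain cln2 rad14, bearing defects in cell cycle control and DNA repair, serves as the test system; values reflect growth inhibition compared with vehicle.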

[5] = NCI Yeast Anticancer Drug Screen. Data for the bub3 strain (AID 167); conditions: S. cerevisiae bub3 mutant strain, active compounds read high
Procedure, shortened: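 Growth of a checkpoint-deficient yeast mutant is measured after compound exposure. Values represent inhibition relative to vehicle.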

[6] = NCI Yeast Anticancer Drug Screen. Data for the mlh1 rad18 strain (AID 175); conditions: S. cerevisiae mlh1 rad18 strain growth inhibition, active compounds read high
Procedure, shortened: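 Steps: expose repair-defective yeast to compound; measure growth; express inhibition against vehicle-treated controls.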

[7] = at 5.0 µM (retest, dose inferred, filed as 0.5)
[8] = at 50.0 µM (retest, dose inferred, filed as 5.0)

Structure (SMILES) | growth inhibition [1, 7] | growth inhibition [1, 8] | growth inhibition ([1]; at 50.0 µM) | growth inhibition [2, 7] | growth inhibition [2, 8] | growth inhibition ([2]; at 50.0 µM) | growth inhibition [3, 7] | growth inhibition [3, 8] | growth inhibition ([3]; at 50.0 µM) | growth inhibition [4, 7] | growth inhibition [4, 8] | growth inhibition ([4]; at 50.0 µM) | growth inhibition [5, 7] | growth inhibition [5, 8] | growth inhibition ([5]; at 50.0 µM) | growth inhibition [6, 7] | growth inhibition [6, 8] | growth inhibition ([6]; at 50.0 µM)
CCN1C(C)N1P(=S)(OC1CC(C)(C)N(O)C(C)(C)C1)OC1CC(C)(C)N(O)C(C)(C)C1 (centres undefined) | -2% | 3% | 45.9% | -6% | 6% | 91.3% (active) | -3% | 1% | 32.2% | -3% | 4% | 90.3% (active) | -5% | 5% | 98.1% (active) | -5% | 12% | 14.6%
Cc1ccc(S(=O)(=O)/N=[Se](\C)c2ccccc2)cc1 (centres undefined) | 16% | 94% (active) | 93.7% (active) | 11% | 95% (active) | 68.5% | 18% | 83% (active) | 90.7% (active) | -1% | 56% | 60.9% | 2% | 83% (active) | 80% (active) | 13% | 91% (active) | 87.4% (active)
C[PH+](C)C.C[PH+](C)C.[Au] | 36% | 70% (active) | 85.7% (active) | 30% | 89% (active) | 91.8% (active) | 59% | 82% (active) | 91% (active) | 18% | 32% | 88% (active) | 27% | 57% | 89.5% (active) | 68% | 91% (active) | 89% (active)
Cc1cc[n+](C2=C(Nc3c(C)cccc3C)C(=O)c3ccccc3C2=O)cc1 | 44% | 88% (active) | 89.7% (active) | 5% | 61% | 73.2% (active) | -6% | 67% | 68.1% | -7% | 54% | 15.2% | 6% | 66% | 48.4% | -1% | 51% | 71.2% (active)
C[CH2][Sn]([Cl])([CH2]C)[CH2]C | 7% | 87% (active) | 98.3% (active) | 0% | 84% (active) | 98.1% (active) | 0% | 91% (active) | 97.3% (active) | -6% | 60% | 80.8% (active) | -18% | 83% (active) | 98.2% (active) | 2% | 92% (active) | 98.2% (active)
CN(C)c1ncnc2c1ncn2C1OC(CO)C2NP(=O)(N(CCCl)CCCl)OC21 (centres undefined) | 1% | 80% (active) | 87.9% (active) | -3% | 24% | -1.35% | -3% | 63% | 71.2% (active) | 8% | 5% | 13.6% | 0% | 48% | 12.6% | -17% | 23% | 28.4%
C/C(=C\c1ccc(Cl)c(Cl)c1)[N+](=O)[O-] | 82% (active) | 98% (active) | 0% | 12% | 92% (active) | -9.75% | 27% | 100% (active) | 21% | 5% | 59% | -14.3% | 14% | 98% (active) | -4.85% | 8% | 54% | 23.1%
CN(C)CC1(N)C(=O)NC(=O)NC1=O | 3% | 10% | 75.7% (active) | 4% | 11% | 78% (active) | 4% | 8% | 47.3% | -1% | -1% | 43.6% | 0% | 8% | 95.2% (active) | -1% | 10% | 46.2%
C1=C[N-]c2c3c(ccc2=C1)=CC=C[N-]3.C1=C[N-]c2c3c(ccc2=C1)=CC=C[N-]3.F[P-](F)(F)(F)(F)F.[Cu+2] | 56% | 98% (active) | 99.3% (active) | 52% | 99% (active) | 99.5% (active) | 47% | 99% (active) | 99.5% (active) | 51% | 98% (active) | 98.8% (active) | 48% | 99% (active) | 99.2% (active) | 53% | 99% (active) | 99.1% (active)
CN(CCCl)Cc1ccc(OCc2ccccc2)c(OCc2ccccc2)c1 | 2% | 98% (active) | 99.7% (active) | -20% | 99% (active) | 99.6% (active) | 0% | 99% (active) | 99.7% (active) | 8% | 98% (active) | 98.1% (active) | 0% | 99% (active) | 99.4% (active) | 3% | 99% (active) | 99.6% (active)
CCCCCCCCCCCCCC(=O)[O][Hg][c]1ccccc1 | 99% (active) | 93% (active) | 99.5% (active) | 100% (active) | 99% (active) | 99.6% (active) | 100% (active) | 99% (active) | 99.6% (active) | 99% (active) | 98% (active) | 99.6% (active) | 99% (active) | 99% (active) | 99.5% (active) | 99% (active) | 99% (active) | 99.6% (active)
O=C(Oc1ccc(S(=O)(=O)F)cc1F)c1ccccc1Cl | 5% | 99% (active) | 99.2% (active) | 5% | 99% (active) | 99.5% (active) | -2% | 99% (active) | 99.3% (active) | -10% | 99% (active) | 99% (active) | 6% | 99% (active) | 99.4% (active) | 21% | 99% (active) | 98.7% (active)
CCCCCCCCCCCCCCCC[N+](C)(C)CCOS(C)(=O)=O | 99% (active) | 98% (active) | 91.2% (active) | 99% (active) | 99% (active) | 90.4% (active) | 99% (active) | 99% (active) | 90.3% (active) | 93% (active) | 99% (active) | 86.5% (active) | 99% (active) | 99% (active) | 92.4% (active) | 98% (active) | 98% (active) | 92.3% (active)
O=C(O)C(O)(c1ccc(-c2ccccc2)cc1)c1ccc(-c2ccccc2)cc1 | 16% | 91% (active) | 96.4% (active) | 13% | 93% (active) | 97% (active) | 0% | 95% (active) | 96.2% (active) | 5% | 93% (active) | 95% (active) | -12% | 93% (active) | 96.9% (active) | 1% | 96% (active) | 96.8% (active)
CC1(Br)Cc2ccccc2C1=O (centres undefined) | 3% | 43% | -2.2% | 4% | 33% | 37.2% | 2% | 31% | 42.3% | 1% | 16% | -35% | -2% | 36% | 70% (active) | 4% | 34% | 20.4%
CC(=O)O[C@@H]1[C@@H](O)[C@H]2O[C@@H]3C=C(C)C(=O)[C@@H](O)[C@]3(CO)[C@]1(C)[C@]21CO1 | 14% | 85% (active) | 48.7% | 22% | 93% (active) | 20.1% | 13% | 90% (active) | 62.4% | 33% | 92% (active) | 23.5% | 8% | 90% (active) | 85% (active) | 18% | 95% (active) | 83.3% (active)
O=C1C(=O)C(Br)(Br)C(Br)=C1Br | -2% | 4% | 88.5% (active) | 1% | 21% | 88.2% (active) | -4% | 5% | 95% (active) | -1% | -2% | 90.5% (active) | -4% | -1% | 93.5% (active) | -4% | -4% | 96.8% (active)
CC1(C(=O)O)CCCC2(C)c3cc(O)ccc3CCC12 (centres undefined) | 2% | 83% (active) | 18.4% | 2% | 86% (active) | 13% | 2% | 88% (active) | 46.4% | -3% | 89% (active) | 52.4% | 5% | 87% (active) | 41.9% | 3% | 89% (active) | 42.5%
